Source: PubChem BioAssay
In the library only some 21% were active in any assay of this set; here they are far more common.
VP16 counter: VP16 counterscreen qHTS for inhibitors of ROR gamma transcriptional activity. Drosophila S2 Gal4-VP16 UAS-luciferase, luminescence, 20 h. Potency, µM (titrated, usually from 53.6 µM), without a hit: at the top dose activity, negative = inhibition, actives largely listed as inhibitors. hit rate 3.5% among 310,000;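 note: Gal4-VP16 expression switched on by copper sulfate through the metallothionein promoter; potency is the fitted concentration of half-maximal effect; nearly all actives have a fitted effect of over 50% in size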
TDP1 cell CPT: qHTS for Inhibitors of human tyrosyl-DNA phosphodiesterase 1 (TDP1): qHTS in cells in presence of CPT | chicken DT40 Tdp1-/-;hTDP1 cells + 20 nM CPT, ATP luminescence, 48 h | AID 686979, 2013 | hit rate 12% among 420,000 | Potency, µM (titrated, usually from 46.2 µM), without a hit: top-dose activity change, negative = growth inhibition, usual class: inhibitors; note: potency is the fitted concentration of half-maximal effect; nearly all actives have a fitted effect of over 55% in size
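Chicken DT40 Tdp1-/- cells stably complemented with human TDP1 were seeded at 400 cells/well in medium containing 20 nM camptothecin, exposed to pin-transferred compounds, and grown at 37 °C for at least 48 hr. Viability was read as ATP luminescence.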
ELG1 repair inh: qHTS screen for small molecules that inhibit ELG1-dependent DNA repair in human embryonic kidney (HEK293T) cells expressing luciferase-tagged ELG1. HEK293T ELG1-luciferase reporter, luminescence, 16 h; DNA damage induced by 5-fluorouridine. Potency, µM (series often up to 46.1 µM), for the others: at the top dose activity change, negative = inhibition, most hits filed as inhibitors. hit rate 2.3% among 330,000. AID 504467, 2011; note: potency is the fitted concentration of half-maximal effect; nearly all actives have a fitted effect of over 55% in size
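Step one: seed 2,000 cells per well. Step two: pin-transfer compound or DMSO alongside 5-fluorouridine. Step three: incubate 16 hr, 37 °C, 5% CO2. Step four: add ONE-Glo, wait 30 min, read luminescence.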
IL-1B inflam inh: qHTS for Inhibitors of Inflammasome Signaling: IL-1-beta AlphaLISA Primary Screen. activity change, % at 57.5 µM. hit rate 4.7% among 360,000. THP-1 LPS/ATP IL-1B secretion, AlphaLISA, 16 h; hits give low values. AID 743279, 2014; in the data active = activity change below about -50%; inconclusive = mostly about -30% to -49%
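THP-1 cells pretreated 1 hr with compounds (up to 57.5 uM final), then stimulated with LPS (250 ng/mL final) plus ATP (1.25 mM final); secreted IL-1B measured by AlphaLISA after 16 hr, decreased signal indicating inhibition.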
TDP1 cell noCPT: qHTS for Inhibitors of human tyrosyl-DNA phosphodiesterase 1 (TDP1): qHTS in cells in absence of CPT. DT40 Tdp1-/- hTDP1 cells, no CPT, ATP luminescence, 48 h. Potency, µM (titrated, usually from 46.2 µM), without a hit: top-dose activity change, negative = growth inhibition, most hits filed as inhibitors. hit rate 15% among 420,000; note: potency is the fitted concentration of half-maximal effect; nearly all actives have a fitted effect of over 55% in size
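Seeded 400 DT40-hTDP1 cells/well (vehicle DMSO, no 20 nM CPT); pinned compounds; ≥48 hr at 37 °C; CellTiter-Glo luminescence as viability measure.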
RORgamma inh: qHTS for inhibitors of ROR gamma transcriptional activity. Nuclear receptor ROR-gamma (Mus musculus), P51450. Drosophila S2 Gal4-RORgamma UAS-luciferase reporter, 20 h. Potency, µM (highest dose often 53.6 µM), without a hit: top-dose activity change, negative = inhibition, actives largely listed as inhibitors. hit rate 5.4% among 310,000. AID 2551, 2010; note: potency is the fitted concentration of half-maximal effect; nearly all actives have a fitted effect of over 60% in size
Target sequence (P51450 whole entry, looked up, the tested form may be a part): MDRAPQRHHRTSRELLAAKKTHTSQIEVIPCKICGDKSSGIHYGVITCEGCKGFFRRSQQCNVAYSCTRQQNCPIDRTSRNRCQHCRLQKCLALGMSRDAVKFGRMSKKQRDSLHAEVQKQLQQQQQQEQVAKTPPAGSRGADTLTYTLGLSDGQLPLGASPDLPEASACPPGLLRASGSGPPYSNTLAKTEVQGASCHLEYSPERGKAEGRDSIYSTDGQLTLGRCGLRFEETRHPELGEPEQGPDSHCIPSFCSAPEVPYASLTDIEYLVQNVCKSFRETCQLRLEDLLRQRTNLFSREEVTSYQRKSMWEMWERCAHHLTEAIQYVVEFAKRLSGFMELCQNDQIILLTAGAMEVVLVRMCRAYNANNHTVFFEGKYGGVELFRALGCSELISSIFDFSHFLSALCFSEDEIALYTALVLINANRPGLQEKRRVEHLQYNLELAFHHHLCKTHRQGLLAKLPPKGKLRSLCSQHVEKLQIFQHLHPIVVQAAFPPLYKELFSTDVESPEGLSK
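Read-out: Photinus luciferase luminescence; inhibitors lower reporter signal. Insect Schneider cells with Gal4-ROR gamma fusion under metallothionein promoter, UAS reporter; 700 uM final copper sulfate induction, 20 hr, ambient temperature.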
Numbers without * were called inactive; i = inactive; u = inconclusive; x = no result given; [ ] = dose if it differs, or a comment. Unless noted, calls come from the whole dose curve; as a rule, active = well fitted curve in the direction sought with a large enough effect; inconclusive = small, poorly fitted or top-dose-only effect, or another doubt; inactive = no such curve, though single readings can be large; an effect the other way counts as inactive or inconclusive. % is set by controls: 0 for no effect and ±100 for the full control effect.

SMILES	VP16 counter	TDP1 cell CPT	ELG1 repair inh	IL-1B inflam inh	TDP1 cell noCPT	RORgamma inh
CC(C)(C)OC(=O)CC[C@@H](C(=O)N1CCN(C(=O)OC(C)(C)C)CC1)n1cc(C(Cc2ccc(O)cc2)NC(=O)OC(C)(C)C)nn1 (stereo partly drawn)	-4%	18µM*	u	-27	16µM*	29%
CC(=O)N(C)c1ccc(N=Nc2c(C)[nH]n(-c3ccccc3)c2=O)cc1	u	u	-1%	9	u	20µM*
O=C(COc1ccc(-c2ccccc2)cc1)NNC(=O)Nc1ccccc1	x	-12%	12%	3	-19%	x
CC(=O)c1cccc(CN2CCCC(C(=O)Nc3cccc(-n4cccn4)c3)C2)c1 (stereo not drawn)	1%	u	-2%	i	23µM*	-12%
Cc1cc2c(cc1S(=O)(=O)Nc1cccc(C(F)(F)F)c1)OCCN2C	x	-24%	x	x	u	x
CCc1cc(=O)oc2c(C)c(OCC(=O)N3CCCc4ccccc43)ccc12	u	18µM*	u	-20	u	11µM*
COc1ccccc1NC(=O)CC1Nc2ccccc2NC1=O (stereo not drawn)	3%	2%	-16%	18	-27%	u
O=C(O)C(=Cc1ccncc1)c1cccc2ccccc12	x	-4%	x	9	-16%	x
CN(CC(=O)Nc1ccc(Cl)c(Cl)c1)C(=O)C1CCC1	x	2%	3%	u	u	x
CCc1ccc(CNC(=O)c2nn(-c3ccc(OC)c(Cl)c3)c(=O)c3c2c2ccccc2n3C)cc1	x	1%	x	x	-7%	x
CCOc1ccc(-c2ccc(NS(=O)(=O)c3cc(C)ccc3OC)cc2)nn1	x	13µM*	x	x	23µM*	x
CC1(Cc2ccc(OC(F)(F)F)cc2)C(=O)Nc2c(Cl)ccc(Cl)c21 (stereo not drawn)	x	u	x	48	u	x
C[C@@H]1C=C[C@](Cc2ccccc2)(C(=O)NCC2CC2)N1C(=O)c1ccccc1	u	18µM*	u	8	9.2µM*	-3%
COc1cc2nc(N3CCN(c4cc(C)ccc4C)CC3)nc(N)c2cc1OC	16µM*	8.2µM*	u	-97*	7.3µM*	16µM*
O=C(c1ccc(S(=O)(=O)N2CCCCCC2)cc1)N1CCCC(C(F)(F)F)C1 (stereo not drawn)	x	u	-2%	13	u	x
CCCCCC(=O)Nc1cccc(S(=O)(=O)NC2=NCCCCC2)c1	x	-24%	9%	26	-30%	x
COCCn1c(=O)c(-c2cccc(C#N)c2)nc2cnc(N3CCOCC3)nc21	9%	-25%	x	x	-1%	-8%
Cn1c(=O)c2c(nc(OC3CCCCCC3)n2C)n(C)c1=O	x	u	x	-8	u	x
O=C(N/N=C/c1ccccc1[N+](=O)[O-])c1ccc2c(c1)OCCO2	7.1µM*	-23%	u	-18	-18%	3.5µM*
O=C(c1cc(-c2cccnc2)nc2ccccc12)N1CCN(S(=O)(=O)c2cccs2)CC1	x	u	u	5	23µM*	x
